We go through 38 targets from the supplement of paper PMC10849652.

Targets with a hit are over-represented here; the source holds about 7,900 in all. About 0.6% of all pairs of compound and target were hits.

Chain of UniProt P13473 (P13473 whole entry, looked up): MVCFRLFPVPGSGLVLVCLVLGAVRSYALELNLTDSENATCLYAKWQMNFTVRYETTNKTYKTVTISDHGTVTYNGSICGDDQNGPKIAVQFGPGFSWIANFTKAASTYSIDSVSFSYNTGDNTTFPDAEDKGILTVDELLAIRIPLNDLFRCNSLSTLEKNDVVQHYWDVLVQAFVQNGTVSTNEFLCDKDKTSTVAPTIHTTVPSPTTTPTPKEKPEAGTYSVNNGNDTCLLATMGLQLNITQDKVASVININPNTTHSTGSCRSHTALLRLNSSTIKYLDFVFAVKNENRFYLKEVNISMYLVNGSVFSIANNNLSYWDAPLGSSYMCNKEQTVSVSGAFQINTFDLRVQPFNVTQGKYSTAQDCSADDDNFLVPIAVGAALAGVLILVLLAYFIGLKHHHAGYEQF
Chain of UniProt P43362 (P43362 whole entry, looked up): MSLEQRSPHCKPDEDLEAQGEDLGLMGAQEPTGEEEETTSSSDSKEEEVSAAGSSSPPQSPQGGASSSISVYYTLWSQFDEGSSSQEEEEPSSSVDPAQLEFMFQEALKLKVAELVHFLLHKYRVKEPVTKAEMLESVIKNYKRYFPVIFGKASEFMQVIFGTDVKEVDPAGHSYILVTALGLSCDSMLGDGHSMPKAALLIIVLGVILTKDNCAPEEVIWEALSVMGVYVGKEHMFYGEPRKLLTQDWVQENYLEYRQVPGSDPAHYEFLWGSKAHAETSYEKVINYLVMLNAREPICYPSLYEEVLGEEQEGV
Chain of UniProt O14880 (O14880 whole entry, looked up): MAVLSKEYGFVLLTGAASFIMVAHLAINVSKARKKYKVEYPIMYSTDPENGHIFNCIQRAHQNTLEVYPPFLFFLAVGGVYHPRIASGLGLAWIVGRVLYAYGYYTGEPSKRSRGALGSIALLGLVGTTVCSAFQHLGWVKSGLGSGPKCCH
Chain of UniProt O43766 (O43766 whole entry, looked up): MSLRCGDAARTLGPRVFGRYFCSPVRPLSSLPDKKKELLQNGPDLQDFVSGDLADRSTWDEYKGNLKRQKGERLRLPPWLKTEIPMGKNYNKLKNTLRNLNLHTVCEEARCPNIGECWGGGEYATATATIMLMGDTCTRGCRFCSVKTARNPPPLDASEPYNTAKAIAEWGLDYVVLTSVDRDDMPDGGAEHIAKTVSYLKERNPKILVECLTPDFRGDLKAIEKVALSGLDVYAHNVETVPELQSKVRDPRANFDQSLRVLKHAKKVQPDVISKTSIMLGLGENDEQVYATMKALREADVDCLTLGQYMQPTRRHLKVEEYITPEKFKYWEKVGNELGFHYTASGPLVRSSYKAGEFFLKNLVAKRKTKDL
Chain of UniProt Q8NC56 (Q8NC56 whole entry, looked up): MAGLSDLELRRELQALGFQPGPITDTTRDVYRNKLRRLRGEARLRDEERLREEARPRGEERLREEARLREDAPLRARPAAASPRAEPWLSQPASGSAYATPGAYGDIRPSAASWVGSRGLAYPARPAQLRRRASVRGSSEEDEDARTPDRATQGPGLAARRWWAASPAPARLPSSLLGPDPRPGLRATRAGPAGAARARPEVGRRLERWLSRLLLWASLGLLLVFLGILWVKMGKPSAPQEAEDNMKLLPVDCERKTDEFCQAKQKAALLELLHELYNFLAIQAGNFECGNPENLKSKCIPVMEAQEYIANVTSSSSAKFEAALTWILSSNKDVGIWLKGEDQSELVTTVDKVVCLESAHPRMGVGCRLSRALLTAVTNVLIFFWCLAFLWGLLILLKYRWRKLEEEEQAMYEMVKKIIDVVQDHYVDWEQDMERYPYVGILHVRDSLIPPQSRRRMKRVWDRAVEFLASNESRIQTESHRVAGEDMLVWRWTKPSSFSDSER
Chain of UniProt Q9Y6M1 (Q9Y6M1 whole entry, looked up): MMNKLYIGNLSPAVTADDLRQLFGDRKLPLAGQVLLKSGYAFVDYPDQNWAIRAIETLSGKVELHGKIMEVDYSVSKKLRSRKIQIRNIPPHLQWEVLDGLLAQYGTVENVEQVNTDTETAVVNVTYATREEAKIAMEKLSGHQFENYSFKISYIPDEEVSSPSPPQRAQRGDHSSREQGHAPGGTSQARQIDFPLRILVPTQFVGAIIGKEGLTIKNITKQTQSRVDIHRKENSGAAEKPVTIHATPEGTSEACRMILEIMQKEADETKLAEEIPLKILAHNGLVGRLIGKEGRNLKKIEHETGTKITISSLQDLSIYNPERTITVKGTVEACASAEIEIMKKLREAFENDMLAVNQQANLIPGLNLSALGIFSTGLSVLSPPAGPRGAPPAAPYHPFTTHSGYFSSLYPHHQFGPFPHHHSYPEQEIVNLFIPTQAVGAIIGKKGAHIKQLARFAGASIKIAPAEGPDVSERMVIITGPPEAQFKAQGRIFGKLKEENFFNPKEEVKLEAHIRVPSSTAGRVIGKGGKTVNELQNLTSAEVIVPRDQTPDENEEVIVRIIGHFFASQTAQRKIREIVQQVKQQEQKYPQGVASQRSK
Chain of UniProt O43513 (O43513 whole entry, looked up): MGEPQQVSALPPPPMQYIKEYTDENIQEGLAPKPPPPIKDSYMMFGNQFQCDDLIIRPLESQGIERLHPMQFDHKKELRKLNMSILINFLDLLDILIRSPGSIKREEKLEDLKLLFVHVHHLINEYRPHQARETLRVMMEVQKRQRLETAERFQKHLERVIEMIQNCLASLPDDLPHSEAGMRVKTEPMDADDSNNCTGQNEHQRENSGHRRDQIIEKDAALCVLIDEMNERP
Chain of UniProt Q14681 (Q14681 whole entry, looked up): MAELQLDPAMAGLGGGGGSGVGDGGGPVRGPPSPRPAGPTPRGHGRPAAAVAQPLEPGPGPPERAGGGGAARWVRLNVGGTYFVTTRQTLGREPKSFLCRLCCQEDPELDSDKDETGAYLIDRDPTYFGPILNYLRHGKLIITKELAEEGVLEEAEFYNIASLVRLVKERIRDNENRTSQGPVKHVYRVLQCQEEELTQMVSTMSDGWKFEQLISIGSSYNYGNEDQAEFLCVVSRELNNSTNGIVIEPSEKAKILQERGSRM
Chain of UniProt O95140 (O95140 whole entry, looked up): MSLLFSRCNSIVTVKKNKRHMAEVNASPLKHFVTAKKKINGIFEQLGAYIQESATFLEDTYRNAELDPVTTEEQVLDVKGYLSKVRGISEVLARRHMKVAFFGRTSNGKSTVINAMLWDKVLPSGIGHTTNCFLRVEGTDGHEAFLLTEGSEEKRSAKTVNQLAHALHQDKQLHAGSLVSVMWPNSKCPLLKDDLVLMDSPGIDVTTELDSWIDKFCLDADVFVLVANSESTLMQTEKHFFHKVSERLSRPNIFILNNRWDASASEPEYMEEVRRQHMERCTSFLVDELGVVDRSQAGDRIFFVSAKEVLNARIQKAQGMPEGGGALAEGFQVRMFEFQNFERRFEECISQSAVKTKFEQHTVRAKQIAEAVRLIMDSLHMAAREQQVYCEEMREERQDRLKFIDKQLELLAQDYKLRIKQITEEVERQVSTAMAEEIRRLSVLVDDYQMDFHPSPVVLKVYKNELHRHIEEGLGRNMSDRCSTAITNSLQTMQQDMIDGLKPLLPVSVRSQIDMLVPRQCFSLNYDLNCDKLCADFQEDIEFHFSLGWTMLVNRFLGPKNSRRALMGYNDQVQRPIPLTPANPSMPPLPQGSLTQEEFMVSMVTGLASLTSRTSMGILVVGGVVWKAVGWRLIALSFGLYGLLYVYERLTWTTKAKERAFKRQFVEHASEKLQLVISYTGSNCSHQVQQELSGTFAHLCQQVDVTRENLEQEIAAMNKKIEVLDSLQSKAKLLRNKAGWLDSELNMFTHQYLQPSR
Chain of UniProt Q9Y496 (Q9Y496 whole entry, looked up): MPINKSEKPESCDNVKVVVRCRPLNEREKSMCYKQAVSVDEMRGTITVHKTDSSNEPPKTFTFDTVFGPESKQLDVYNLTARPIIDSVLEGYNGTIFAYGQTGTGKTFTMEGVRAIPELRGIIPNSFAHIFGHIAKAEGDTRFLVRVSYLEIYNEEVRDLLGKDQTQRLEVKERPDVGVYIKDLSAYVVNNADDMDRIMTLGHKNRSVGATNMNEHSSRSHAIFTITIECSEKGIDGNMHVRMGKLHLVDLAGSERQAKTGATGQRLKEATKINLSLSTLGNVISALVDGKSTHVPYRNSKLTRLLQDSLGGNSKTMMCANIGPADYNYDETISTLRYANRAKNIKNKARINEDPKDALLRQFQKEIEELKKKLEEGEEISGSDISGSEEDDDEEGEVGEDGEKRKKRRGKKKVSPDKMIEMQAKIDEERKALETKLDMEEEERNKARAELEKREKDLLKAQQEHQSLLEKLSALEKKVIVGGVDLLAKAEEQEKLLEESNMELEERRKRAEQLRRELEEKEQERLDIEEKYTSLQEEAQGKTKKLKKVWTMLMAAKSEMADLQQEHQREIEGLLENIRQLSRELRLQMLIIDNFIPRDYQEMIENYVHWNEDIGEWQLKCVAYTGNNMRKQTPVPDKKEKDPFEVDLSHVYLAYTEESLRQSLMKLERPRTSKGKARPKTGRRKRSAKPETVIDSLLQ
Chain of UniProt P49137 (P49137 whole entry, looked up): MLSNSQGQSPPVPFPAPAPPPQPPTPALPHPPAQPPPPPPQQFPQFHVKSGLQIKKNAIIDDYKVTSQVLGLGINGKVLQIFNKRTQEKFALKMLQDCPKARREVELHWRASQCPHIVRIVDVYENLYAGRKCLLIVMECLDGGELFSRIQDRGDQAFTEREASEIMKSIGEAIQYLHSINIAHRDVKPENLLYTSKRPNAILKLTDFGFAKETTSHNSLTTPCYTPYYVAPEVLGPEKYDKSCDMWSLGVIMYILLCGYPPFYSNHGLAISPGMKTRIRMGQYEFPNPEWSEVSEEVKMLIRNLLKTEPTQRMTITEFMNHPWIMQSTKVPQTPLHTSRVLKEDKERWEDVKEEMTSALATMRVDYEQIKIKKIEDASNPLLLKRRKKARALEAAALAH
Chain of UniProt O95372 (O95372 whole entry, looked up): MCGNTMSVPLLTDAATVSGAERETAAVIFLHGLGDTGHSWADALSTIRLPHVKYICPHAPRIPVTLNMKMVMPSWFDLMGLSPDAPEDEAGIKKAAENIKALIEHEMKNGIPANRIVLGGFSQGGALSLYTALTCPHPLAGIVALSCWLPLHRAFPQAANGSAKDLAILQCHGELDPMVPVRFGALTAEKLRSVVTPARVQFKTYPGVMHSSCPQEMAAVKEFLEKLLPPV

Compound in one assay: CC1=C2C(=CC=C1)N=C(N(C2=O)C3=CC=CC=C3C)CN4C=NC5=C(N=CN=C54)N
As to the kind of experiment: log2 fold change, soluble protein after heating vs DMSO (PISA); higher = thermal stabilisation; K562 cells, 10 uM, 30 min; active = over 0.2 and 3.5 SD of the protein, either way, in both replicates (recomputed). The method in brief:
(§1)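 Soluble protein was defined as the supernatant after 21,000xg for 90 min. It came from K562 cells at 2×10^6 cells/mL given 10 μM compound for 30 min, heated in aliquots for 3 min across 48°C-58°C, pooled, and extracted in PBS with 0.5% NP-40 at 4°C, and was quantified by TMTpro 16plex LC-MS/MS with equalised channel sums. Thermal stability against control samples, from duplicates, is reported as log2 fold change.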
KCTD2 (UniProt Q14681): the log2 fold change is 0.022 (inactive).

Turning to MED8 isoform 2 (UniProt Q96G25), the log2 fold change was -0.381 (active). Take KDM5D isoform 3 (UniProt Q9BY66): the log2 fold change is 0.102 (inactive). With KTN1 (UniProt Q86UP2), the log2 fold change is 0.019 (inactive). Consider IGF2BP2 (UniProt Q9Y6M1), for which the log2 fold change was -0.038 (inactive). Turning to ITM2C (UniProt Q9NQX7), the log2 fold change is 0.122 (inactive). The same measure, in the same setting: the figure for MASTL (UniProt Q96GX5) is 0.009 (inactive); for LMNB2 (UniProt Q03252) it is 0.062 (inactive). Still for that read-out and setting: the figure for KIF3A (UniProt Q9Y496) is 0.054 (inactive); for IGF2R (UniProt P11717) it is -0.008 (inactive). For MAGEA9 (UniProt P43362), the log2 fold change was 0.047 (inactive).

LONP2 (UniProt Q86WA8): the log2 fold change was 0.02 (inactive). For the target MFN2 (UniProt O95140), the log2 fold change is 0.013 (inactive). As to MGST3 (UniProt O14880), the log2 fold change is 0.005 (inactive). Turning to MDN1 (UniProt Q9NU22), the log2 fold change was 0.059 (inactive). Turning to KDM3B (UniProt Q7LBC6), the log2 fold change was 0.08 (inactive).

As to LRBA (UniProt P50851), the log2 fold change was 0.088 (inactive). For the target MAPKAPK2 (UniProt P49137), the log2 fold change is 0.012 (inactive).

As to KIF13A (UniProt Q9H1H9), the log2 fold change was 0.054 (inactive). Turning to LAMP2 (UniProt P13473), the log2 fold change was -0.041 (inactive). As for MFF (UniProt Q9GZY8), the log2 fold change was 0.064 (inactive). Still for that read-out and setting: under METTL18 (UniProt O95568) stands 0.061 (inactive). Still for that read-out and setting: the figure for LDLR (UniProt P01130) is 0.037 (inactive). On to LAMP2 isoform 2 (UniProt P13473), for which the log2 fold change was 0.04 (inactive). Turning to LIAS (UniProt O43766), the log2 fold change was 0.008 (inactive). Take MED7 (UniProt O43513): the log2 fold change is 0.017 (inactive). As to LUC7L3 (UniProt O95232), the log2 fold change is 0.023 (inactive). On to MBLAC1 (UniProt A4D2B0), for which the log2 fold change was -0.064 (inactive).

With INPP5B (UniProt P32019), the log2 fold change is 0.024 (inactive). Turning to MCL1 (UniProt Q07820), the log2 fold change was 0.135 (inactive).

As to MAP2K3 isoform 3 (UniProt P46734), the log2 fold change is 0.05 (inactive). For the target LARP4B (UniProt Q92615), the log2 fold change is 0 (inactive). For the target LTN1 isoform 3 (UniProt O94822), the log2 fold change is 0.08 (inactive).

For the target LYPLA2 (UniProt O95372), the log2 fold change was -0.023 (inactive). The same measure, in the same setting: under LNPEP (UniProt Q9UIQ6) stands 0.001 (inactive). In the case of MFN1 (UniProt Q8IWA4), the log2 fold change is 0.05 (inactive). Turning to LMBRD1 (UniProt Q9NUN5), the log2 fold change is 0.143 (inactive). Turning to LEMD2 (UniProt Q8NC56), the log2 fold change is 0.114 (inactive).

Compound in another assay: Cc1sc2c(c1C)C(c1ccc(Cl)cc1)=N[C@@H](CC(=O)OC(C)(C)C)c1nnc(C)n1-2
Described as above. The gist of the method: as §1
Take KCTD2 (UniProt Q14681): the log2 fold change was 0.195 (inactive). On to KDM5D isoform 3 (UniProt Q9BY66), for which the log2 fold change was -0.022 (inactive).

Turning to KTN1 (UniProt Q86UP2), the log2 fold change was 0.036 (inactive). As to IGF2BP2 (UniProt Q9Y6M1), the log2 fold change is 0.25 (inactive). Consider LMNB2 (UniProt Q03252), for which the log2 fold change was -0.04 (inactive). Consider KIF3A (UniProt Q9Y496), for which the log2 fold change is 0.049 (inactive). Same read-out and setting: under IGF2R (UniProt P11717) stands 0.001 (inactive). Turning to MAGEA9 (UniProt P43362), the log2 fold change was -0.055 (inactive). Consider LONP2 (UniProt Q86WA8), for which the log2 fold change is 0.009 (inactive).

As to MFN2 (UniProt O95140), the log2 fold change is -0.026 (inactive). With MGST3 (UniProt O14880), the log2 fold change was 0.006 (inactive).

As for MDN1 (UniProt Q9NU22), the log2 fold change is -0.054 (inactive). KDM3B (UniProt Q7LBC6): the log2 fold change was 0.038 (inactive).

With LRBA (UniProt P50851), the log2 fold change is 0 (inactive). Regarding MAPKAPK2 (UniProt P49137), the log2 fold change was 0.013 (inactive). Still for that read-out and setting: the figure for KIF13A (UniProt Q9H1H9) is -0.059 (inactive); for LAMP2 (UniProt P13473) it is -0.078 (inactive); for MFF (UniProt Q9GZY8) it is -0.017 (inactive).

Consider METTL18 (UniProt O95568), for which the log2 fold change is -0.055 (inactive). As to LDLR (UniProt P01130), the log2 fold change was 0.022 (inactive). Still for that read-out and setting: under LAMP2 isoform 2 (UniProt P13473) stands 0.052 (inactive); under LIAS (UniProt O43766), 0.049 (inactive); under MED7 (UniProt O43513), 0.016 (inactive).

Regarding LUC7L3 (UniProt O95232), the log2 fold change is 0.021 (inactive). As to INPP5B (UniProt P32019), the log2 fold change is 0.086 (inactive). On to MCL1 (UniProt Q07820), for which the log2 fold change was 0.057 (inactive).

As to MAP2K3 isoform 3 (UniProt P46734), the log2 fold change is 0.026 (inactive). On to LARP4B (UniProt Q92615), for which the log2 fold change was 0.081 (inactive). Consider LTN1 isoform 3 (UniProt O94822), for which the log2 fold change was -0.003 (inactive).

As for LYPLA2 (UniProt O95372), the log2 fold change is -0.161 (inactive).

Turning to LNPEP (UniProt Q9UIQ6), the log2 fold change was -0.016 (inactive). The same measure, in the same setting: the figure for MFN1 (UniProt Q8IWA4) is 0.07 (inactive); for LMBRD1 (UniProt Q9NUN5) it is -0.178 (inactive); for LEMD2 (UniProt Q8NC56) it is -0.017 (inactive).
